Structures can show the parent of a compound that is named as a salt.
tested on: hN + hpA co-culture (H1 iNGN2 human neurons + human primary astrocytes); assay: presynaptic density (SYNAPSIN1 puncta per MAP2 neurite area), Z-score vs DMSO controls; higher = more presynaptic puncta (synapse-promoting); conditions: 3 µM; 72 h
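Note: immunostained co-cultures imaged by high-content microscopy, Z-score per plate against mean and SD of 0.1% DMSO wells, compounds added on differentiation day 18, analysed day 21.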

Compound | presynaptic density (Z-score)
CC1=C(C(=O)Nc2cc3cn[nH]c3cc2F)C(c2ccc(C(F)(F)F)cc2)CC(=O)N1 (stereo not drawn) | 1.88
CC(C)NC[C@@H](C(=O)N1CCN(c2ncnc3c2[C@H](C)C[C@H]3O)CC1)c1ccc(Cl)cc1 | -0.322
Cc1cn([C@H]2C=C[C@@H](CO)O2)c(=O)[nH]c1=O [Stavudine (d4T)] | 0.723
CC(C=CC(=O)NO)=CC(C)C(=O)c1ccc(N(C)C)cc1 (stereo not drawn) [Trichostatin A (TSA)] | 11.2
CN(C)Cc1ccc(-c2nc3cccc4c3n2CCNC4=O)cc1 | -0.178
CN(C)CCCCC(=O)Nc1ccc(NC(=S)NC(=O)c2ccc(C(C)(C)C)cc2)cc1 [Tenovin-6] | -0.671
O=c1ncn2nc(Sc3ccc(F)cc3F)ccc2c1-c1c(Cl)cccc1Cl | 0.626
CCn1c(N)c(C(=O)NC)c(=O)c2ccc(C#CC(C)(O)COC)nc21 (stereo not drawn) | 0.325
CCOC(=O)C1=C(N)Oc2ccc(Br)cc2C1C(C#N)C(=O)OCC (stereo not drawn) | 0.81
O=C(Nc1cccnc1)N1CCC(Cc2cccc(Oc3ccc(C(F)(F)F)cn3)c2)CC1 | -1.87
Nc1cccc2c1CN(C1CCC(=O)NC1=O)C2=O (stereo not drawn) [Lenalidomide] | 1.39
CC(C)CC(=O)Nc1n[nH]c2c1CN(C(=O)C1CCN(C)CC1)C2(C)C | -2.75
C[C@H](CS)C(=O)N1CCC[C@H]1C(=O)O [Captopril] | -1.61
O=C(Nc1ccncc1)c1cc([N+](=O)[O-])ccc1Cl [2-Chloro-5-nitro-N-4-pyridinylbenzamide] | 0.702
Cc1c(-c2ccc(O)cc2)n(Cc2ccc(OCCN3CCCCCC3)cc2)c2ccc(O)cc12 [Bazedoxifene HCl] | -0.982
CN1CC(=O)N2[C@H](c3ccc4c(c3)OCO4)c3[nH]c4ccccc4c3C[C@@H]2C1=O [Tadalafil] | -0.533
CN(c1ncccc1CNc1nc(Nc2ccc3c(c2)CC(=O)N3)ncc1C(F)(F)F)S(C)(=O)=O | -0.85
Cc1ccc(C(=O)N(CCCN)[C@@H](c2nc3cc(Cl)ccc3c(=O)n2Cc2ccccc2)C(C)C)cc1 | -0.26
C1=N/C2=N/c3ccc(OCCN4CCCC4)c(c3)COC/C=C/COCc3cccc(c3)C(=C1)N2 [Pacritinib (SB1518)] | -1.08

Compound | presynaptic density (Z-score)
Cc1cc(OCCCS(C)(=O)=O)cc(C)c1-c1cccc(COc2ccc3c(c2)OC[C@H]3CC(=O)O)c1 | -0.294
CN1CCC[C@@H]1CCO[C@](C)(c1ccccc1)c1ccc(Cl)cc1 [Clemastine] | -0.781
Cc1cccc(-c2nn3c(c2-c2ccnc4ccc(C(N)=O)cc24)CCC3)n1 | 0.336
Cc1cn(-c2cc(NC(=O)c3ccc(C)c(Nc4nccc(-c5cccnc5)n4)c3)cc(C(F)(F)F)c2)cn1 [Nilotinib (AMN 107 or Tasigna)] | -1.02
Cc1cc2c(cc1CC(=O)c1sccc1S(=O)(=O)Nc1onc(C)c1Cl)OCO2 [Sitaxentan sodium] | -0.569
CC(C)C[C@H](NC(=O)[C@@H](NC(=O)c1cccc(-c2ccccc2)n1)[C@@H](C)O)B(O)O | -3.12
CC(=O)c1c(C)c2cnc(Nc3ccc(N4CCNCC4)cn3)nc2n(C2CCCC2)c1=O | -0.609
COC(=O)C1=C(C#N)NC(C)=C(C(=O)OC(C)C)C1c1cccc([N+](=O)[O-])c1 (stereo not drawn) [Nilvadipine] | -0.965
C[C@@H](Oc1cc(-n2cnc3ccc(CN4CCN(C)CC4)cc32)sc1C(N)=O)c1ccccc1C(F)(F)F | -1.83
O=C(N/N=C/c1ccc(O)c(O)c1)c1cc2ccccc2cc1O | -0.146
Cc1cc(Nc2cc(CN3CCOCC3)c3nc(C)c(Cc4ccc(Cl)cc4F)n3n2)n[nH]1 | -1.8
C[C@H]1COC2(CCN(c3nc(=O)c4cc(C(F)(F)F)cc([N+](=O)[O-])c4s3)CC2)O1 (racemic) [BTZ043 Racemate] | 0.635
C#Cc1cccc(Nc2ncnc3cc4c(cc23)OCCOCCOCCO4)c1 [Icotinib] | -0.0135
COCCCC/C(=N\OCCN)c1ccc(C(F)(F)F)cc1 [Fluvoxamine maleate] | -0.239
CCN(Cc1ccncc1)C(=O)C(CO)c1ccccc1 (stereo not drawn) [Tropicamide] | -0.597
CCN(c1cc(-c2ccc(CN3CCOCC3)cc2)cc(C(=O)NCc2c(C)cc(C)[nH]c2=O)c1C)C1CCOCC1 | -0.342
CCOC(=O)N1CCC(=C2c3ccc(Cl)cc3CCc3cccnc32)CC1 [Loratadine] | 1.78
NC(=O)Nc1sc(-c2ccc(F)cc2)cc1C(N)=O | -1.69
C[C@]12CC[C@@H]3c4ccc(O)cc4C[C@@H](CCCCCCCCC[S+]([O-])CCCC(F)(F)C(F)(F)F)[C@H]3[C@@H]1CC[C@@H]2O (stereo partly drawn) [Fulvestrant] | -0.41

From the supplement of paper PMC10121225
